Assay results: PubChem BioAssay (NCATS)
Unmarked numbers belong to inactive results. Inconclusive results are not listed. Activity calls are given as the source filed them. Unless noted, calls come from the whole dose curve; as a rule, active = well fitted curve in either direction with a large enough effect (not every such curve was filed as active); inconclusive = small, poorly fitted or top-dose-only effect, or another doubt; inactive = flat fitted curve, though single readings scatter.

Assays:
[1] = AP1 Signaling Pathway (AID 357); settings: ME-180 AP-1-bla reporter, EGF-induced, beta-lactamase ratio, 5 h; at 17.2 µM (top of the series) unless noted;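 note: ME-180 reporter cells stimulated with EGF at its EC50 level; % is set by controls: 0 for no effect and ±100 for the full control effect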
In short: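 A ratiometric CCF4 readout (405 nm excitation; 460 and 530 nm emission) quantified AP-1-driven beta-lactamase in ME-180 cells after 5 h with compound and EC50 EGF; AC50 values were derived for activators and inhibitors.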

[2] = target: Cytochrome P450 1A2 (Homo sapiens) (UniProt P05177); assay: p450-cyp1a2 (AID 410; calls by dose curve; note: potency is the fitted concentration of half-maximal effect;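 for activity change, negative = inhibition: -100% = full effect of reference inhibitor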)
In short: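 20nM CYP1A2 with 100uM Luciferin-ME (at Km) in 100mM KPO4; compound preincubated 10 min, NADPH regeneration added, 60 min at room temperature. Luciferin quantified by luminescence after detection reagent; normalized to 57 uM furafylline.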

[3] = Stat Signaling Pathway (AID 446); settings: ME-180 SIE beta-lactamase reporter, IL-6 stimulated, 5 h; at 17.2 µM (top of the series) unless noted;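 note: ME-180 cervical cancer cells given 40 pM IL-6 alongside compound; SIE-controlled beta-lactamase reporter measured as 460/530 nm FRET emission ratio; % is set by controls: 0 for no effect and ±100 for the full control effect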
In short: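 Screening format detects activators and inhibitors alike: ME-180 SIE-bla cells stimulated at 40 pM IL-6 for 5 hrs with compound, then dual-emission beta-lactamase read at 405 nm excitation.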

[4] = target: Glucocorticoid receptor (Homo sapiens) (UniProt P04150); assay: GR-GFP Redistribution (AID 450;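 active = compounds whose dose series gives a full or clear partial fitted curve of increased nuclear translocation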; note: potency is the fitted concentration of half-maximal effect)
[5] = target: Glucocorticoid receptor (Homo sapiens) (UniProt P04150); assay: GR-EFC Redistribution (AID 451; calls by dose curve; note: potency is the fitted concentration of half-maximal effect); settings: CHO-K1 GR-EFC translocation, beta-gal luminescence, 2 h
In short: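 CHO-K1 cells expressing nuclear EA and GR-ED fragments of b-gal; compounds titrated up to 46 uM final, 2 h at 37 C. GR nuclear translocation read as complemented b-gal luminescence after 1 h RT detection.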

[6] = target: Cytochrome P450 2C9 (Homo sapiens) (UniProt P11712); assay: qHTS Assay for Inhibitors and Substrates of Cytochrome P450 2C9 (AID 883; active = well fitted curve in the direction sought with a large enough effect; an effect the other way counts as inactive or inconclusive; note: % is set by controls: 0 for no effect and ±100 for the full control effect; nearly all actives have a fitted effect of over 60% in size)
In short: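 Signal: luciferase luminescence reporting luciferin produced by CYP2C9. Conditions: 10nM enzyme, Luciferin-H 100uM at KM, 25mM KPO4, 37C, 60 min NADPH-driven reaction. Reference: 57uM sulphaphenazole as 100% inhibition.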

[7] = target: Cytochrome P450 2D6 (Homo sapiens) (UniProt P10635); assay: qHTS Assay for Inhibitors and Substrates of Cytochrome P450 2D6 (AID 891; active = well fitted curve in the direction sought with a large enough effect; an effect the other way counts as inactive or inconclusive; note: nearly all actives have a fitted effect of over 60% in size; note: potency is the fitted concentration of half-maximal effect)
In short: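 Human CYP2D6 (5 nM) with 30 uM Luciferin-ME EGE (at Km) in 100 mM KPO4, compound preincubated 10 min, then NADPH regeneration system for 60 min at room temperature. Luciferin read by luminescence; normalized to 1.43 uM quinidine.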

[8] = target: Cytochrome P450 2C19 (Homo sapiens) (UniProt P33261); assay: qHTS Assay for Inhibitors and Substrates of Cytochrome P450 2C19 (AID 899; active = well fitted curve in the direction sought with a large enough effect; an effect the other way counts as inactive or inconclusive; note: % is set by controls: 0 for no effect and ±100 for the full control effect; nearly all actives have a fitted effect of over 60% in size)
In short: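 Signal comes from luciferase acting on luciferin released by CYP2C19-mediated hydroxylation of Luciferin-H EGE, 10uM (KM). Assay mix: 5nM enzyme, 50mM KPO4; 60 min at 37C with NADPH regeneration. Data normalized against 57uM ketoconazole.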

[9] = target: Mitogen-activated protein kinase 10 (Mus musculus) (UniProt Q61831); assay: JNK3 AlphaScreen Assay (AID 530);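 note: kinase came from lysate of stimulated human HepG2 cells; signal reports phosphorylation of biotinylated GST-cJun 1-79 at Ser73 with 10 µM ATP; % is set by controls: 0 for no effect and ±100 for the full control effect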
In short: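 Pre-activated (IL-1β/TNFα) JNK3 in HepG2 lysates phosphorylates biotin-GST-cJun(1-79), 10 uM ATP; anti-phospho-cJun(Ser73) AlphaScreen read at room temperature, pH 7.6 Tris buffer. Compounds pre-incubated 15 min as titrations.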

[10] = target: 3',5'-cyclic-AMP phosphodiesterase 4B (Homo sapiens) (UniProt Q07343); assay: qHTS Assay for Inhibitors of PDE-IV (AID 607; active = well fitted activation curve with a large enough effect in the main read-out, with a control signal flat, not every such curve was filed as active; note: % of control where 0% means no effect)
In short: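 The readout is membrane depolarisation from a cAMP-sensing CNG channel, detected with a potential dye at ex 535/em 590. Cells were HEK293-derived (endogenous PDE-IV) at 1000 cells/well, titrated up to 22.9 uM final.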

[11] = Confirmation and Secondary Assay for Modulators of Hemoglobin Beta Chain Splicing at IVS2 705 locus (AID 930; active = well fitted curve in the direction sought with a large enough effect; an effect the other way counts as inactive or inconclusive;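 note: HeLa cells stably expressing the EGFP-705 splicing reporter; % of control where 0% means no effect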)
In short: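 HeLa cells stably carrying EGFP interrupted by mutant beta-globin IVS2-705 intron (CMV-driven) were seeded at 500 cells/well, treated next day with compound for 2 days at 37C; corrected splicing restores EGFP, read as total peak GFP intensity per well.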

[12] = NFAT Signaling Pathway (AID 444); settings: Jurkat NFAT-bla M1, carbachol, beta-lactamase ratio, 5 h; at 17.2 µM (top of the series) unless noted;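 note: carbachol stimulus at about its EC50 of 1 µM final; % is set by controls: 0 for no effect and ±100 for the full control effect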
In short: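 Jurkat cells with NFAT-driven β-lactamase reporter and co-expressed M1 receptor, stimulated with carbachol (final 1 uM, ~EC50), compound titration, 5 h at 37 °C. CCF4 loaded 1 h at RT; 460/530 nm ratio gave %activity and AC50.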

[13] = target: Cytochrome P450 3A4 (Homo sapiens) (UniProt P08684); assay: qHTS Assay for Inhibitors and Substrates of Cytochrome P450 3A4 (AID 884; active = well fitted curve in the direction sought with a large enough effect; an effect the other way counts as inactive or inconclusive; note: % is set by controls: 0 for no effect and ±100 for the full control effect; nearly all actives have a fitted effect of over 50% in size)
In short: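 20 nM human CYP3A4 with 25 uM Luciferin-PPXE (at KM) in 200 mM KPO4, preincubated 10 min with compound; NADPH regeneration started a 60 min RT reaction. Luciferin detected by luminescence, normalized to 57 uM ketoconazole as full inhibition.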

[14] = qHTS Assay for Identification of Small Molecule Antagonists for NFkB Signaling Pathway (AID 895; active = well fitted inhibition curve with a large enough effect in the signal ratio, with a control signal flat, not every such curve was filed as active; the % refers to the signal ratio; note: % is set by controls: 0 for no effect and ±100 for the full control effect)
In short: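 ME-180 NFkB-bla cells (beta-lactamase under NFkB response element), plated overnight, treated with compound then 10 pM TNF alpha (about EC50) for 5 hrs at 37 C. LiveBLAzer FRET read at 460/530 nm emission, 405 nm excitation.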

[15] = target: Muscarinic acetylcholine receptor M1 (Rattus norvegicus) (UniProt P08482); assay: qHTS Assay for Antagonists of Acetylcholine Muscarinic M1 Receptor: Measurement of IP-One Response (AID 944; active = well fitted curve in the direction sought with a large enough effect; an effect the other way counts as inactive or inconclusive; note: nearly all actives have a fitted effect of over 75% in size)
In short: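 CHO cells stably expressing rat M1, pretreated 10 min with compound, then stimulated 30 min with carbachol at EC80 (200 nM) in LiCl-containing buffer pH 7.4; IP1 accumulation read by HTRF competition (665/620 nm).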

[16] = target: Pyruvate kinase (Leishmania mexicana) (UniProt Q27686); assay: qHTS Validation Assay for Inhibitors of Leishmania Mexicana Pyruvate Kinase (AID 945; active = well fitted curve in the direction sought with a large enough effect; an effect the other way counts as inactive or inconclusive;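 note: 0% = DMSO only neutral control wells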)
In short: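 LmPYK E451W 0.2 nM; 0.5 mM PEP, 0.1 mM ADP, 7 mM MgCl2, 50 mM KCl, imidazole pH 7.2, 0.01% Tween 20, 0.05% BSA; 1 h RT; PKLight luminescence; DMSO-normalized.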

[17] = target: Pyruvate kinase PKM (Homo sapiens) (UniProt P14618); assay: qHTS Assay for Activators of Human Muscle Pyruvate Kinase (AID 954; active = well fitted curve in the direction sought with a large enough effect, not every such curve was filed as active;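 note: 0% = uninhibited enzyme and -100% = no enzyme or full thiadiazolimine inhibition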)
In short: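 Reaction: 0.1 nM purified PKM2 with 0.5 mM phosphoenolpyruvate and 0.1 mM ADP, room temperature, 1 h. Readout: luciferase-based ATP luminescence after stop reagent. Activators judged against a 0.3 nM enzyme column.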

[18] = target: Alpha-galactosidase A (Homo sapiens) (UniProt P06280); assay: Counterscreen for Glucocerebrosidase Inhibitors: qHTS Assay for Human alpha-Galactosidase at pH 4.5 (AID 992; active = well fitted curve in the direction sought with a large enough effect; an effect the other way counts as inactive or inconclusive; note: 0% is about no effect)
In short: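 Concentration-response curves (0.7 nM to 77 uM final) were modeled with the Hill equation to give AC50. Reactions: 2 nM enzyme, 80 uM fluorogenic alpha-galactoside, pH 4.5 citric acid buffer, 20 min, room temperature.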

[19] = target: alpha-glucosidase (Oryza sativa, rice) (UniProt Q653V4); assay: Counterscreen for Glucocerebrosidase Inhibitors: qHTS Assay for Rice alpha-Glucosidase at pH 5.0 (AID 997; active = well fitted curve in the direction sought with a large enough effect; an effect the other way counts as inactive or inconclusive;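 note: 0% = full activity with enzyme and -100% = basal without enzyme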)
In short: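 Rice alpha-glucosidase (4 nM final) with 400 uM 4-methylumbelliferyl-alpha-D-glucopyranoside in citrate buffer pH 5.0, 20 min at room temperature, stopped at pH 10; fluorescence 365/440 nm, compounds 0.7 nM–77 uM, AC50 from Hill fits.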

Cytochrome P450 1A2 (Homo sapiens), sequence (P05177 whole entry, looked up): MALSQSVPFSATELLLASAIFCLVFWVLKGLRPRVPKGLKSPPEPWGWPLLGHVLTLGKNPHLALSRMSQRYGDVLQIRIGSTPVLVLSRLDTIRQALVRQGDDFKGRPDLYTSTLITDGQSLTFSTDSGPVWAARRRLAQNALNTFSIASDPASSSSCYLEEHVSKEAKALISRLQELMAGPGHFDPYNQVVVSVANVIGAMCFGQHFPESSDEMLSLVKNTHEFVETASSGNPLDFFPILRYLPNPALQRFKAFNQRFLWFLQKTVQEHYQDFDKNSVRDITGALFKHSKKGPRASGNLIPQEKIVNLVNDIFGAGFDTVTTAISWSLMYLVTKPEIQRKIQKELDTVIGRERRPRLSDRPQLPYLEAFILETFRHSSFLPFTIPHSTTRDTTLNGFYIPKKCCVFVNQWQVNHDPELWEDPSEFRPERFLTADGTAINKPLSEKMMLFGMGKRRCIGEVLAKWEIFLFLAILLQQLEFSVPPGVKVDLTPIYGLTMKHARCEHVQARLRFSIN
Glucocorticoid receptor (Homo sapiens), sequence (P04150 whole entry, looked up, the tested form may be a part): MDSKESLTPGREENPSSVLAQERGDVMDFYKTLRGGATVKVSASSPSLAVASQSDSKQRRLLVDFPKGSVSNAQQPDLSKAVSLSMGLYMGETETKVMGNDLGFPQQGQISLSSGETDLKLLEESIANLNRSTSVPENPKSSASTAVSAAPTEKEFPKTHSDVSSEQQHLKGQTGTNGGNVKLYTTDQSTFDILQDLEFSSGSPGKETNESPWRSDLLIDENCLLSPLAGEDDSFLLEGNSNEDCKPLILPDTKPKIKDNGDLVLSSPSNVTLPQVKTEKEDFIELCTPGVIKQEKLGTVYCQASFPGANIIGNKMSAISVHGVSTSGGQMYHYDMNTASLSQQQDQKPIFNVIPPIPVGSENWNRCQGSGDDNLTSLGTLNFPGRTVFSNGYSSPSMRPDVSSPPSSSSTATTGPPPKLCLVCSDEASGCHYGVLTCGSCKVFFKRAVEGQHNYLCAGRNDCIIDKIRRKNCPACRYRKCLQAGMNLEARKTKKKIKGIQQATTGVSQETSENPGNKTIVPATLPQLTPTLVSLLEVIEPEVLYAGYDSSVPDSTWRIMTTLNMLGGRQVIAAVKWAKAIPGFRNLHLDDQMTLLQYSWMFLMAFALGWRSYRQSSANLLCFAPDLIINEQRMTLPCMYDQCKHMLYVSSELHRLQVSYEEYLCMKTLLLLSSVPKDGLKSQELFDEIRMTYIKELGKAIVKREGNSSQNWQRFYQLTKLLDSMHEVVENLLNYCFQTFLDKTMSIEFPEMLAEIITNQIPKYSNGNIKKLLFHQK
3',5'-cyclic-AMP phosphodiesterase 4B (Homo sapiens), sequence (Q07343 whole entry, looked up): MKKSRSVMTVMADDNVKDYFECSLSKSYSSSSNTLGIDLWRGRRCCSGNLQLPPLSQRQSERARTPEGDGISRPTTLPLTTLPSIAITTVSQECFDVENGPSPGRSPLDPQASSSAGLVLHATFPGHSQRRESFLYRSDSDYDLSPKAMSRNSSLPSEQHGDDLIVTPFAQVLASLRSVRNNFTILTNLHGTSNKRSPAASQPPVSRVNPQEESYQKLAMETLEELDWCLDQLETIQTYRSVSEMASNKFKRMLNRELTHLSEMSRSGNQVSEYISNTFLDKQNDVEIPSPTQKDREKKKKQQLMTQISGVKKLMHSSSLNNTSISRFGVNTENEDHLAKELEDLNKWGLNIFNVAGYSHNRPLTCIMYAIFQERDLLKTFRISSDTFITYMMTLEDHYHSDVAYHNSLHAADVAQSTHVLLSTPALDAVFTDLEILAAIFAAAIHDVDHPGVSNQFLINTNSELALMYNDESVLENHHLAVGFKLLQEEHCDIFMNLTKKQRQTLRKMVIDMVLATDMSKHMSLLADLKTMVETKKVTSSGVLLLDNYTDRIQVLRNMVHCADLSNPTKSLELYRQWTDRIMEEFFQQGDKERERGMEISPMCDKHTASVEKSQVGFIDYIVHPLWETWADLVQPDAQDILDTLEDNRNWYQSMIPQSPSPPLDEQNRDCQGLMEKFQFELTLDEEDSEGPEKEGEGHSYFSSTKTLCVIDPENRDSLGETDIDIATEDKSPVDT
Cytochrome P450 2D6 (Homo sapiens), sequence (P10635 whole entry, looked up): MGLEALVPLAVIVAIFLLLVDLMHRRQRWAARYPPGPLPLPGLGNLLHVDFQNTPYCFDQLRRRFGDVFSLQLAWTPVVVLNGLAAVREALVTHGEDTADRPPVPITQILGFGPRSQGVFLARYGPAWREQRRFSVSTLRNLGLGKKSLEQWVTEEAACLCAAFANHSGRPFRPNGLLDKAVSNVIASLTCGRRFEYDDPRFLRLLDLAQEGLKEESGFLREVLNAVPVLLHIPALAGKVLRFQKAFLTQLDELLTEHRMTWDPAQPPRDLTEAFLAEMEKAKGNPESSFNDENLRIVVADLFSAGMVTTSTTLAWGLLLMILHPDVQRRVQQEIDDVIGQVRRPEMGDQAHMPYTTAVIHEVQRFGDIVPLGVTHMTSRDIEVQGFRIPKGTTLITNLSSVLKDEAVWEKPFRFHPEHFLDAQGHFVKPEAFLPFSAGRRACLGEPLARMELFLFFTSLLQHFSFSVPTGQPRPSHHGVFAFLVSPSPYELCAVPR
Cytochrome P450 2C19 (Homo sapiens), sequence (P33261 whole entry, looked up): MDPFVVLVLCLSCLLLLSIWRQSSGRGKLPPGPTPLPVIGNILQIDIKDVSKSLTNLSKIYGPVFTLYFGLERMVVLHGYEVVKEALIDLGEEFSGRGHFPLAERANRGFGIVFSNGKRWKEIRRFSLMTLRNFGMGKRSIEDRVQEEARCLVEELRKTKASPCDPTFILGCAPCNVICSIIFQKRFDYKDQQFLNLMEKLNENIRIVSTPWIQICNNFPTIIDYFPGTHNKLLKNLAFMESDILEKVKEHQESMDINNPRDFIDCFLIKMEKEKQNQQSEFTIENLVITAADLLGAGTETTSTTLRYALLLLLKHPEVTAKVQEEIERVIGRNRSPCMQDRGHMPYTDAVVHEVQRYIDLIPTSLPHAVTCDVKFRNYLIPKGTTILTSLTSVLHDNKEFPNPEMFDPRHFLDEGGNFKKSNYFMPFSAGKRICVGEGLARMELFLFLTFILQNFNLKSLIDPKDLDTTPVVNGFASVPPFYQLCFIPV
Muscarinic acetylcholine receptor M1 (Rattus norvegicus), sequence (P08482 whole entry, looked up): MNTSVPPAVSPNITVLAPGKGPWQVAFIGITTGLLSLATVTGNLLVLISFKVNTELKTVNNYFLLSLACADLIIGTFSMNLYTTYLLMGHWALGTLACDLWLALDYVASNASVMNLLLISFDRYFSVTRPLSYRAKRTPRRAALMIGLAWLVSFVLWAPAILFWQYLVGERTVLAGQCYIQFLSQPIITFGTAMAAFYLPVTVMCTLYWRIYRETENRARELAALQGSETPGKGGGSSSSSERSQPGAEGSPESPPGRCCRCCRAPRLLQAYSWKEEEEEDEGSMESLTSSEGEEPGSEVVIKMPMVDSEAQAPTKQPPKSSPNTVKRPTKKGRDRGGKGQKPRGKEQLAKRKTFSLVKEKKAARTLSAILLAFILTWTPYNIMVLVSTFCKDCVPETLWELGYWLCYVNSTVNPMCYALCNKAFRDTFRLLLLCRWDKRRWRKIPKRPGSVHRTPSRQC
Pyruvate kinase PKM (Homo sapiens), sequence (P14618 whole entry, looked up): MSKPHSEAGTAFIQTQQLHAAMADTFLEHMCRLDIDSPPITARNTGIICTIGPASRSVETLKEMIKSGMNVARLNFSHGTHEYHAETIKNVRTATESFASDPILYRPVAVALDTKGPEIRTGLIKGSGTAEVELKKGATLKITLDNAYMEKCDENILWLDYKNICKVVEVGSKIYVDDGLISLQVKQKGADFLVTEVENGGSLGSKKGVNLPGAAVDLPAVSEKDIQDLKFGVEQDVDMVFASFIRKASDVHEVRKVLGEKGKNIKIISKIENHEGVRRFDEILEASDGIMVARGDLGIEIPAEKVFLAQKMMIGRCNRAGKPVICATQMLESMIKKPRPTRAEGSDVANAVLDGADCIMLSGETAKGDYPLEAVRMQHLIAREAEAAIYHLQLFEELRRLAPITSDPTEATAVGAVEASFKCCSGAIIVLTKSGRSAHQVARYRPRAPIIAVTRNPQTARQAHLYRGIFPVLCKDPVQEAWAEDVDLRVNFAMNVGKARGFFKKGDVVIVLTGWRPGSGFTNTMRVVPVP
Cytochrome P450 2C9 (Homo sapiens), sequence (P11712 whole entry, looked up): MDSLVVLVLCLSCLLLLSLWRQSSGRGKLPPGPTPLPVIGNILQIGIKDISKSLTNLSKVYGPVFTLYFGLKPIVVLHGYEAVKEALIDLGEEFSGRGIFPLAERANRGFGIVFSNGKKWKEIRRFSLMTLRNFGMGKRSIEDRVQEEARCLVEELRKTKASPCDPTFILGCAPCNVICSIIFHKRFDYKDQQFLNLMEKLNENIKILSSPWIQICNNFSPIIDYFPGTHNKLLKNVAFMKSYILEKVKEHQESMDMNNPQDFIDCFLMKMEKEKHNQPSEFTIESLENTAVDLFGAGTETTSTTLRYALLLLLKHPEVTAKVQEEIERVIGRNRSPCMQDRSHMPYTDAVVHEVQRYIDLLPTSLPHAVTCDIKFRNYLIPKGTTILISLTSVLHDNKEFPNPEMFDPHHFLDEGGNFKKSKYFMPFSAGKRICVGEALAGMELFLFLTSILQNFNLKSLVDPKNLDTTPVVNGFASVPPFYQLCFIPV
Alpha-galactosidase A (Homo sapiens), sequence (P06280 whole entry, looked up): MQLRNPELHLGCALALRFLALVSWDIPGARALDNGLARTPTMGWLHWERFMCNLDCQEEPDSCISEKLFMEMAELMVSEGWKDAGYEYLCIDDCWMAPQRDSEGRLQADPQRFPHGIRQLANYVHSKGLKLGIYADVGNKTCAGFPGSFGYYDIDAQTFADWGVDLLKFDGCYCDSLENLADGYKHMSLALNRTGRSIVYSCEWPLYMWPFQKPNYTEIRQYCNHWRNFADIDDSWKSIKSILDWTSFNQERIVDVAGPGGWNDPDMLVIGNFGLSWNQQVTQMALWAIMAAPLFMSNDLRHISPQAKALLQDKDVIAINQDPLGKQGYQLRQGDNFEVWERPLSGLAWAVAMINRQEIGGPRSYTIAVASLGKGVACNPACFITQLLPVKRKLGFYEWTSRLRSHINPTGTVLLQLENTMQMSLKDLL

In the case of `CC1(NC[C@@H](O)COc2cccc3[nH]ccc23)CCC(C(C)(C)NC(=O)CBr)CC1` (stereo not given in full), the activity change, negative = inhibition [1] is reported as 7.03% [at 38 µM], the Potency [2] is reported as “inactive” and the activity, negative = inhibition [3] is reported as 18.1% [at 38 µM]. For the same molecule, the Potency [4] was over 46 µM, the Potency [5] was over 46 µM and the Potency [6] was “inactive”. The Potency [7] was 1.26 µM (active) and the Potency [8] was “inactive”.

In the case of `COCCNc1nc(-c2ccc(N(C)C)cc2)nc2ccccc12`, the activity change, negative = inhibition [1] is reported as 26.5% [at 7.69 µM], the Potency [2] is reported as 0.631 µM (active) and the activity, negative = inhibition [3] is reported as 4.49% [at 7.69 µM]. For the same molecule, the Potency [4] was over 46 µM, the Potency [9] was “inactive” and the Potency [10] was “inactive”. For the same molecule, the Potency [11] was “inactive”.

`O=C1CC(c2ccco2)CC(O)=C1C=NCCN1CCN(C2CC(=O)N(c3ccccc3)C2=O)CC1` (stereo not given) gave an activity change, negative = inhibition [1] of -3.13%, an activity change, negative = inhibition [12] of -22.1% and an activity, negative = inhibition [3] of -0.0328%.

In the case of `CCCc1nnc(NC(=O)Nc2ccccc2OC)s1`, the activity change, negative = inhibition [1] is reported as 0.551%, the activity change, negative = inhibition [12] is reported as 25% and the activity, negative = inhibition [3] is reported as -4.19%.

In the case of `C/C(=N\O)C1(C)N(O)C(C)(C)C(c2ccco2)=[N+]1[O-]` (stereo not given), the activity change, negative = inhibition [1] is reported as 5.37%, the activity change, negative = inhibition [12] is reported as 9.27% and the activity, negative = inhibition [3] is reported as 1.33%.

In the case of `COC(=O)c1ccc(-c2sc3nc(N4CCOCC4)c4c(c3c2N)CC(C)(C)OC4)o1`, the activity change, negative = inhibition [1] is reported as -12.7%, the activity change, negative = inhibition [12] is reported as -1.53% and the activity, negative = inhibition [3] is reported as 5.68%.

In the case of `C/C(=N/n1cnnc1)c1cccnc1`, the activity change, negative = inhibition [1] is reported as -1.84%, the activity change, negative = inhibition [12] is reported as -0.807% and the activity, negative = inhibition [3] is reported as 16.1%.

For `OC[C@@H]1O[C@@H](n2cnc3c(NCCc4ccccc4)ncnc32)[C@@H](O)[C@H]1O`, the activity change, negative = inhibition [1] was -4.22% [at 38 µM], the Potency [2] was “inactive” and the activity, negative = inhibition [3] was 0.109% [at 38 µM]. For the same molecule, the Potency [4] was over 46 µM, the Potency [5] was over 46 µM and the Potency [9] was “inactive”. For the same molecule, the Potency [10] was “inactive”, the Potency [7] was “inactive” and the Potency [8] was “inactive”.

`COc1ccc(C(=O)Nc2nc(N)n(-c3ccccc3)n2)cc1OC` gave an activity change, negative = inhibition [1] of -0.0315%, an activity change, negative = inhibition [12] of -1.36% and an activity, negative = inhibition [3] of 1.75%.

In the case of `COc1ccc2c(c1)CN([C@H](C)[C@@H]1CC[C@@H]3[C@H]4CC[C@H]5C[C@@H](O)CC[C@@]5(C)[C@H]4CC[C@]31C)CO2`, the activity change, negative = inhibition [1] is reported as 23.1% [at 7.69 µM], the activity change, negative = inhibition [2] is reported as -18% [at 2.29 µM] and the activity, negative = inhibition [3] is reported as -2.48% [at 7.69 µM]. It also gave a Potency [4] of over 46 µM, a Potency [5] of over 9.22 µM and an activity change, negative = inhibition [9] of -1.53% [at 11.4 µM]. For the same molecule, the Potency [10] was “inactive”.

In the case of `C/C=C1\C(=O)C[C@@H]2[C@@H]3CCC4=CC(=O)CC[C@@]4(C)[C@H]3CC[C@@]12C`, the activity change, negative = inhibition [1] is reported as 13.9% [at 38 µM], the Potency [2] is reported as “inactive” and the activity, negative = inhibition [3] is reported as 7.49% [at 38 µM]. For the same molecule, the Potency [10] was “inactive”, the Potency [13] was “inactive” and the Potency [14] was “inactive”. The Potency [15] was “inactive”, the Potency [16] was “inactive” and the outcome [17] was “inactive”. The outcome [18] was “inactive” and the outcome [19] was “inactive”.
